Measured values taken from publication PMC5700166.

Experiments:
Experiment in all cases: protein-binding microarray (PBM); PBM: ~300 nM protein, 6 mM HEPES pH 7.8, 80 mM KCl, 0.5 mM EDTA, 0.5 mM EGTA, 6% glycerol, 35 ng/ul poly-dIdC, 1% milk, 1 h, room temperature; Ap Aiptasia and Nv Nematostella (sea anemones) / Co Capsaspora / Aq Amphimedon (sponge) / Dm Drosophila / Hu human; RHD is the Rel homology domain; high values mean tight binding
Conditions in all cases: dsDNA, one strand shown
GST-Ap-NF-kB RHD = biological target: T1, GST-Ap-NF-kB RHD (Exaiptasia pallida (Aiptasia), UniProt A0A913YAJ5 2-422)
T1 sequence: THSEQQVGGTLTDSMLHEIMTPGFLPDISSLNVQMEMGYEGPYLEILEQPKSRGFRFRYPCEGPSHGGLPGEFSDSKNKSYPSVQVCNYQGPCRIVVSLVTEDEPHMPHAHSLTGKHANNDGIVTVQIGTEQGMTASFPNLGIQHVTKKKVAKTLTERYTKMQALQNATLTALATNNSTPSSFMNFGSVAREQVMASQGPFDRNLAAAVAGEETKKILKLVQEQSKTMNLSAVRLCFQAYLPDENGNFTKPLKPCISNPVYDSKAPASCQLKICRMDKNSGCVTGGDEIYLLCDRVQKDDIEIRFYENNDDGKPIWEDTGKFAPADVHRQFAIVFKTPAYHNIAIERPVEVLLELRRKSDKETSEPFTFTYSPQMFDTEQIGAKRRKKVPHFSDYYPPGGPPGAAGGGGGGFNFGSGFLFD

[1] = biological target: T2, GST-Nv-NF-kB (Cys allele) (Nematostella vectensis, UniProt E5G601 2-411)
T2 sequence: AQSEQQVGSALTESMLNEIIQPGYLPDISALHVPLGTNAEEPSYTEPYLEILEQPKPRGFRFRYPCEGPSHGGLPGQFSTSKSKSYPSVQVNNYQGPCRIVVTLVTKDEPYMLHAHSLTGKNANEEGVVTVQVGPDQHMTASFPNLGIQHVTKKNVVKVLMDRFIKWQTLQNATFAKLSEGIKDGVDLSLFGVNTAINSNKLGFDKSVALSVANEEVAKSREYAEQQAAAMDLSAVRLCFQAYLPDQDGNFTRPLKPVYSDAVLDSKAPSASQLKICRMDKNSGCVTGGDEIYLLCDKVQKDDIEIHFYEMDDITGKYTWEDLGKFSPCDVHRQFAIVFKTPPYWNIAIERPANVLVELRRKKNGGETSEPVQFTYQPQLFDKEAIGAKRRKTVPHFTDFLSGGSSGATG

GST-Co-NF-kB = biological target: T3, GST-Co-NF-kB (Capsaspora owczarzaki, UniProt F1ARL5 200-546)
T3 sequence: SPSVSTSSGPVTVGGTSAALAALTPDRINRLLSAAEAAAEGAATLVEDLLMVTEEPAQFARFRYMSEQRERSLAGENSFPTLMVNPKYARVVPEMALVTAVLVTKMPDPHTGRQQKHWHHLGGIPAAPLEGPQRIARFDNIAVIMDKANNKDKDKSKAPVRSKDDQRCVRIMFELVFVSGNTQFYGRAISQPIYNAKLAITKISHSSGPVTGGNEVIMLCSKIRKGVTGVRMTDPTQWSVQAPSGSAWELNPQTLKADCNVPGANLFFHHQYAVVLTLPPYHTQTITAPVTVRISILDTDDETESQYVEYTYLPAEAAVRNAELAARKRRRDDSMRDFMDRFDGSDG

GST-Dm-Relish = biological target: T4, GST-Dm-Relish (Drosophila melanogaster, UniProt Q94527 99-473)
T4 sequence: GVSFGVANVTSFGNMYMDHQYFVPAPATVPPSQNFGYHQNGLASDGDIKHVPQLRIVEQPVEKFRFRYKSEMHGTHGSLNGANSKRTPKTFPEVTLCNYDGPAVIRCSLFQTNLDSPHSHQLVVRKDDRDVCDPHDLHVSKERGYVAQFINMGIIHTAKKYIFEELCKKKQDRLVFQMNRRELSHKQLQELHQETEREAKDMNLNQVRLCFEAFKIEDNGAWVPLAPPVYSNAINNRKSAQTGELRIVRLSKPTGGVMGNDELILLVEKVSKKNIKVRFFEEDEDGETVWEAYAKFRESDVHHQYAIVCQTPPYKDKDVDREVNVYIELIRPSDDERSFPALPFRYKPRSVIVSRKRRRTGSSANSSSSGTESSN

GST-Aq-NF-kB = biological target: T5, GST-Aq-NF-kB (Amphimedon queenslandica, UniProt A9Y5G7 2-389)
T5 sequence: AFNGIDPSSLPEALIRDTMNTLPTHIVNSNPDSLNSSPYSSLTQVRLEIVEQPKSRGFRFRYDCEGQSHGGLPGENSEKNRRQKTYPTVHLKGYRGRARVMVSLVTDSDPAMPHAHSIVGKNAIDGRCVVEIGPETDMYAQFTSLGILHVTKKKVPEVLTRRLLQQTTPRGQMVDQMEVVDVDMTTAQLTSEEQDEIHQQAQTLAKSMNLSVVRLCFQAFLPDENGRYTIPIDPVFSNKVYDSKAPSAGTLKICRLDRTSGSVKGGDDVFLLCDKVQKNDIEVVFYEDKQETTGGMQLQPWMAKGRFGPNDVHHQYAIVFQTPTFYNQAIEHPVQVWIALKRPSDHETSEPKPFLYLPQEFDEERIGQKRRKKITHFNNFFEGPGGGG

Row | Sequence | binding signal (GST-Ap-NF-kB RHD) [z-score] | binding signal [1] [z-score] | binding signal (GST-Co-NF-kB) [z-score] | binding signal (GST-Dm-Relish) [z-score] | binding signal (GST-Aq-NF-kB) [z-score]
1 | CCGATTAACATCAGGAGTCCCCATGATGTTAATCGGGTCTTGATTCGCTTGACGCTGCTG | 6.21 | 4.39 | 2.23 | 7.3 | 4.27
2 | CCGATTAACATCAGGGATTCCCATGATGTTAATCGGGTCTTGATTCGCTTGACGCTGCTG | 4.88 | 4.61 | 2.91 | 10 | 6.04
3 | CCGATTAACATCAGGGGGCATTATGATGTTAATCGGGTCTTGATTCGCTTGACGCTGCTG | 3.92 | 4.06 | 2.64 | 2.7 | 4.27
4 | CCGATTAACATCAGTAACTCCCTTGATGTTAATCGGGTCTTGATTCGCTTGACGCTGCTG | 2.54 | 2.67 | 1.16 | 2.91 | 3.78
5 | CCGATTAACATCACCCAACCCCCTGATGTTAATCGGGTCTTGATTCGCTTGACGCTGCTG | 4.6 | 2.94 | 2.21 | 4.3 | 3.45
6 | CCGATTAACATCACATATACCCCTGATGTTAATCGGGTCTTGATTCGCTTGACGCTGCTG | 3.26 | 1.78 | 4.3 | 1.34 | 2.28
7 | CCGATTAACATCACTTTTTCCCATGATGTTAATCGGGTCTTGATTCGCTTGACGCTGCTG | 2.03 | 3.6 | 4.08 | 1.51 | 1.99
8 | CCGATTAACATCAGAATTACCCATGATGTTAATCGGGTCTTGATTCGCTTGACGCTGCTG | 3.09 | 3.82 | 2.12 | 1.97 | 3.58
9 | CCGATTAACATCAGGGAGATTTGTGATGTTAATCGGGTCTTGATTCGCTTGACGCTGCTG | 3.21 | 4.56 | 2.54 | 1.8 | 4.63
10 | CCGATTAACATCAAGCGTTCCCCTGATGTTAATCGGGTCTTGATTCGCTTGACGCTGCTG | 5.35 | 5.36 | 4.53 | 3.82 | 4.01
11 | CCGATTAACATCAGGGGGTAACCTGATGTTAATCGGGTCTTGATTCGCTTGACGCTGCTG | 6.07 | 3.41 | 5.91 | 3.94 | 5.48
12 | CCGATTAACATCAGGGAAATATATGATGTTAATCGGGTCTTGATTCGCTTGACGCTGCTG | 3.7 | 5.66 | 5.34 | 1.94 | 6.09
13 | CCGATTAACATCAGCCCCCCCCATGATGTTAATCGGGTCTTGATTCGCTTGACGCTGCTG | 4.34 | 2.9 | 5.27 | 4.42 | 4.51
14 | CCGATTAACATCAGGGGTAAAACTGATGTTAATCGGGTCTTGATTCGCTTGACGCTGCTG | 2.3 | 1.97 | 6.26 | 1.85 | 2.73
15 | CCGATTAACATCAGGGGGGGTGATGATGTTAATCGGGTCTTGATTCGCTTGACGCTGCTG | 3.51 | 4.08 | 4.48 | 4.26 | 4.36
16 | CCGATTAACATCAAAGAAATCCCTGATGTTAATCGGGTCTTGATTCGCTTGACGCTGCTG | 4.82 | 4.34 | 1.36 | 6.17 | 4.61
17 | CCGATTAACATCAGATATTTCCCTGATGTTAATCGGGTCTTGATTCGCTTGACGCTGCTG | 3.25 | 5.95 | 5.03 | 2.31 | 6.38
18 | CCGATTAACATCAGGGAATATTATGATGTTAATCGGGTCTTGATTCGCTTGACGCTGCTG | 5.06 | 5.86 | 3.81 | 3 | 5.75
19 | CCGATTAACATCACTTGGGAAACTGATGTTAATCGGGTCTTGATTCGCTTGACGCTGCTG | 1.38 | 2.05 | 2.44 | 1.01 | 1.18
20 | CCGATTAACATCACCACTTTCCCTGATGTTAATCGGGTCTTGATTCGCTTGACGCTGCTG | 3.21 | 4.07 | 3.94 | 1.32 | 3.11
21 | CCGATTAACATCAAGGGAGTACCTGATGTTAATCGGGTCTTGATTCGCTTGACGCTGCTG | 4.45 | 2.9 | 1.52 | 3.08 | 2.71
22 | CCGATTAACATCAGGGAATACCATGATGTTAATCGGGTCTTGATTCGCTTGACGCTGCTG | 3.14 | 2.92 | 2.08 | 6.8 | 4.48
23 | CCGATTAACATCAGGGAACTCCATGATGTTAATCGGGTCTTGATTCGCTTGACGCTGCTG | 2.66 | 2.2 | 1.5 | 6.21 | 3.71
24 | CCGATTAACATCAAATTCCCAGCTGATGTTAATCGGGTCTTGATTCGCTTGACGCTGCTG | 1.68 | 3.6 | 3.28 | 3.73 | 2.48
25 | CCGATTAACATCACCCCTCCCCCTGATGTTAATCGGGTCTTGATTCGCTTGACGCTGCTG | 4.84 | 3.91 | 4.73 | 3.78 | 4.12
26 | CCGATTAACATCAAGTTTTCCCATGATGTTAATCGGGTCTTGATTCGCTTGACGCTGCTG | 2.53 | 3.86 | 4.78 | 1.42 | 2.83
27 | CCGATTAACATCAGGCTTTCCCATGATGTTAATCGGGTCTTGATTCGCTTGACGCTGCTG | 1.49 | 2.94 | 2.07 | 2.07 | 2.88
